Records with an inconclusive call do not appear. A call without a number means that no potency is given here. Unmarked numbers belong to inactive results. The source made the active and inactive calls. Calls follow the shape of the dose curve; as a rule, active = well fitted cell-killing curve with a large enough effect; inconclusive = small, poorly fitted or top-dose-only effect, or effect the other way; inactive = no such curve, though single readings can be large or run the other way.
What was measured:
[1] = Viability qHTS for spleen associated tyrosine kinase inhibitor (SYKi) naive MV4-11 cells (AID 1963823); conditions: MV4-11 AML viability, CellTiter-Glo luminescence, 72 h; series mostly up to 45 µM; also: nearly all actives have a fitted effect of over 40% in size
Procedure, shortened: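 Read-out: CellTiter-Glo luminescence. Exposure: 72 hr, 37 C, 5% CO2, 95% humidity. Cells: MV4-11 without SYK inhibitor history, 500/well, qHTS format.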

[2] = Viability qHTS for spleen associated tyrosine kinase inhibitor (SYKi) drug resistant MV4-11 cells (AID 1963824); conditions: SYKi-resistant MV4-11 viability, CellTiter-Glo, 72 h; series mostly up to 45 µM; also: nearly all actives have a fitted effect of over 35% in size
Procedure, shortened: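 SYK-inhibitor-resistant MV4-11 AML cells were seeded at 500 per well onto compound and cultured 72 hours (37 °C, 5% CO2). CellTiter-Glo was then added, and after 10 min at room temperature, luminescence gave viability.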
Potency is read from the fitted curve at half-maximal effect.

Structure (SMILES) | Potency [1] | Potency [2] | viability (% of control) [1] | viability, % of control [2]
CC(C)CCC1(O)C(=O)C(C)(C)C(O[C@@H]2O[C@H](CO)[C@@H](O)[C@H](O)[C@H]2O)C(C)(C)C1O (some centres not stated) | inactive | inactive | – | –
CC1(CCC(=O)O)C(=O)C=CC23CC4CC(OC4(C)C2O)C13 (configuration not stated) | inactive | inactive | – | –
C[C@@H]1CC[C@H]2C(C)(C)[C@H](O)[C@H](O)C[C@]2(C)[C@@]12Cc1c(O)cc3c(c1O2)CNC3=O | inactive | inactive | – | –
C[C@H]1CC[C@@]2(OC1)O[C@H]1CC3C4CC[C@H]5C[C@@H](O)[C@H](O)C[C@]5(C)C4=CC(=O)[C@]3(C)[C@H]1[C@@H]2C (some centres not stated) | inactive | inactive | – | –
COc1ccccc1OCCNCC(O)CCOc1cccc2[nH]c3ccccc3c12 (configuration not stated) | 9200 nM (active) | 9200 nM (active) | – | –
CC(C)C1=CCC(C)(O)C(OC2OC(CO)C(O)C(O)C2O)C1 (configuration not stated) | inactive | inactive | – | –
COc1cc(NC(=O)c2cc(C3CC3)on2)c(OC)cc1Cl | inactive | inactive | – | –
CCCCC[C@H](O)C=C[C@H]1[C@H](O)CC(=O)[C@H]1CC=CCCCC(=O)O | 119 nM (active) | 18.6 nM (active) | – | –
CC(=O)O[C@@H]1C[C@H](O)[C@@]23CO[C@H](O)[C@]1(C)C2C[C@@H](O)[C@]1(C)C3C(=O)[C@H](OC(C)=O)[C@@]2(C)[C@H](c3ccoc3)C[C@H]3O[C@]321 (some centres not stated) | 38.5 nM (active) | 34.3 nM (active) | – | –
C=C1CC23CC1(O)CCC2C1=CC2OC(=O)C(C)(C2O)C1C3C(=O)O (configuration not stated) | inactive | inactive | – | –
COc1cc(/C=C/C(=O)O[C@H]2[C@@H]3C=CO[C@@H](O[C@@H]4O[C@H](CO)[C@@H](O)[C@H](O)[C@H]4O)[C@@H]3[C@@]3(CO)O[C@@H]23)ccc1O | inactive | inactive | – | –
O=C(O)Cc1cn([C@@H]2O[C@H](CO)[C@@H](O)[C@H](O)[C@H]2O[C@@H]2O[C@H](CO)[C@@H](O)[C@H](O)[C@H]2O)c2ccccc12 | inactive | inactive | – | –
Cc1cc2c(N3CCCC3)nc(N3CCCC3)nc2n1C | 8200 nM (active) | 7310 nM (active) | – | –
C[C@]12CC[C@@H]3c4ccc(O)cc4CC[C@H]3[C@@H]1C[C@@H](O[C@@H]1O[C@H](C(=O)O)[C@@H](O)[C@H](O)[C@H]1O)[C@@H]2O | inactive | inactive | – | –
CC1CCC/C=C/C(=O)c2c(O)cc(O)cc2CC(=O)O1 (configuration not stated) | 3660 nM (active) | 2060 nM (active) | – | –
C=C1CC[C@H]2[C@@](C)(CCC(O)[C@@]2(C)CO)[C@@H]1/C=C/C(=C\C(=O)O)C(=O)O (some centres not stated) | inactive | inactive | – | –
C=C1C(=O)O[C@@H]2[C@H]1CC(=O)[C@H](C)[C@@](O)(C(=O)/C=C/C)[C@H]2OC(=O)C(C)CC (some centres not stated) | 360 nM (active) | 508 nM (active) | – | –
CC1CCC2C(C(=O)O)=COC(O[C@@H]3O[C@H](CO)[C@@H](O)[C@H](O)[C@H]3O)C12 (some centres not stated) | inactive | 16100 nM (active) | – | –
CCCC(Nc1nc(-c2ccc(NC(=O)NCC)c(OC)c2)ncc1C)c1cccnc1 (configuration not stated) | 58 nM (active) | 130 nM (active) | – | –
C[C@H]1CC[C@@H]2N(C1)C[C@@H]1[C@H]([C@@H](O)[C@H](O)[C@]3(O)[C@H]1C[C@@]14OC5(O)[C@@H](C[C@@H](O)[C@@H]31)[C@]4(C)CC[C@@H]5O)[C@]2(C)O | inactive | inactive | – | –
CC(C)(C)Nc1nc2cc(Cl)c(Cl)cc2nc1S(C)(=O)=O | 731 nM (active) | 731 nM (active) | – | –
COC(=O)C1=CO[C@@H](O[C@@H]2O[C@H](CO)[C@@H](O)[C@H](O)[C@H]2O)[C@@H]2[C@@](C)(O)[C@@H](OC(=O)/C=C/c3ccc(O)cc3)C[C@]12O | inactive | inactive | – | –
C[C@@]12CC3(S(=O)(=O)O)OC(O1)[C@]1(COC(=O)c4ccccc4)[C@H]3C[C@]21O[C@@H]1O[C@H](CO)[C@@H](O)[C@H](O)[C@H]1O | inactive | inactive | – | –
CN(C)CC(c1ccc(O)cc1)C1(O)CCCCC1 (configuration not stated) | inactive | inactive | – | –
NC(=O)c1cccc(-c2cc(O)cc(OC(=O)NC3CCCCC3)c2)c1 | inactive | inactive | – | –
CC1(C)CC[C@]2(C(=O)O[C@@H]3O[C@H](CO)[C@@H](O)[C@H](O)[C@H]3O)CC[C@]3(C)C(=CCC4[C@@]5(C)CC[C@H](O[C@@H]6O[C@H](C(=O)O)[C@@H](O)[C@H](O)[C@H]6O)[C@@](C)(CO)C5CC[C@]43C)C2C1 (some centres not stated) | – | – | 98% [at 9.25 µM] | 100% [at 9.25 µM]

— PubChem BioAssay (NCATS)
